Reference: PubChem BioAssay (Tox21)
A number with no mark means an inactive call. Inconclusive results are not listed. Where a call stands in place of a potency, no number is given. Calls of active or inactive are those of the source. Unless noted, calls follow the shape of the full dose curve.

Columns and labels:
[1] = qHTS assay to identify small molecule antagonists of the estrogen receptor beta (ER-beta) signaling pathway - cell viability counter screen (AID 1259382; active = well fitted curve in the direction sought with a large enough effect in the repeat runs; an effect the other way counts as inactive or inconclusive; also: nearly all actives have a fitted effect of over 55% in size; also: potency is read from the fitted curve at half-maximal effect; as to activity change, negative = cytotoxicity: series mostly up to about 92 µM)
How it was run: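 Agonist-stimulated (1nM E2) ER-beta-UAS-bla HEK293T cells are incubated with library compounds for 16 hr at 37C. Cell viability is then assessed in the reporter-assay wells by adding CellTiter-Glo and reading luminescence after 30 min.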

[2] = qHTS assay to identify small molecule agonists or antagonists of the thyroid stimulating hormone receptor (TSHR) signaling pathway - wild type cell line counter screen (AID 1259384)
How it was run: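 Wild-type Hek293 cells, 800/well, 18 h at 37C, then compound with Ro20-1724 for 30 min RT. cAMP by HTRF (cAMP-d2/anti-cAMP cryptate), 1 h RT, fluorescence read. 15 concentrations, triplicates.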

[3] = biological target: Thyrotropin receptor (Homo sapiens) (UniProt P16473); assay: qHTS assay to identify small molecule antagonists of the thyroid stimulating hormone receptor (TSHR) signaling pathway (AID 1259385); also: nearly all actives have a fitted effect of over 20% in size; also: potency is read from the fitted curve at half-maximal effect
How it was run: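 TSHR-HEK293 cells (800/well) plated 18 h, then compounds with Ro20-1724 and TSH at 1.5 ng/mL final, 30 min at room temperature. cAMP quantified by HTRF (cAMP-d2/anti-cAMP-cryptate, 1 h); 15 concentrations in triplicate.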

[4] = biological target: Progesterone receptor (Homo sapiens) (UniProt P06401); assay: qHTS assay to identify small molecule antagonists of the progesterone receptor (PR) signaling pathway (AID 1346795; active = well fitted inhibition curve with a large enough effect in the signal ratio in the repeat runs, not every such curve was filed as active; the % refers to the signal ratio; also: potency is read from the fitted curve at half-maximal effect)
How it was run: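 Stimulus R5020 at 1 nM final; cells HEK293T PR-UAS-bla; medium with 2% charcoal-stripped FBS; compound exposure 16 hr at 37C, 5% CO2; detection by FRET beta-lactamase substrate, 2 hr, room temperature.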

[5] = qHTS assay to identify small molecule antagonists of the progesterone receptor (PR) signaling pathway - cell viability counter screen (AID 1346798; active = well fitted curve in the direction sought with a large enough effect in the repeat runs; an effect the other way counts as inactive or inconclusive; also: nearly all actives have a fitted effect of over 50% in size; also: potency is read from the fitted curve at half-maximal effect; as to activity change, negative = cytotoxicity: series mostly up to about 92 µM)
How it was run: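 In the same plates used for the beta-lactamase readout, cell viability of compound- and R5020-treated PR-UAS-bla HEK293T cells (16 hr, 37C) was assessed by CellTiter-Glo luminescence.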

[6] = qHTS assay to identify small molecule agonists of the progesterone receptor (PR) signaling pathway - cell viability counter screen (AID 1346799); also: nearly all actives have a fitted effect of over 45% in size; also: potency is read from the fitted curve at half-maximal effect
How it was run: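 Multiplexed viability read: CellTiter-Glo luminescence, 30 min RT, following LiveBLAzer FRET measurement on PR-UAS-bla HEK293T cells exposed to compounds 16 hr.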

[7] = qHTS assay to identify small molecule agonists of the estrogen receptor alpha (ER-alpha) signaling pathway in the presence of an antagonist - cell viability counter screen (AID 1259386; active = well fitted curve in the direction sought with a large enough effect in the repeat runs; an effect the other way counts as inactive or inconclusive;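 also: cells exposed to compounds for 22 h at 37 °C before the viability read; nearly all actives have a fitted effect of over 30% in size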; also: potency is read from the fitted curve at half-maximal effect; as to activity change, negative = cytotoxicity: series mostly up to about 92 µM)
How it was run: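 ICI-182,780 at 10.0nM final accompanies the compound titration (15 concentrations, 22hr, 37C) on VM7Luc4E2 cells. The CellTiter-Fluor fluorescence readout runs in the same wells as the luciferase assay.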

[8] = biological target: Progesterone receptor (Homo sapiens) (UniProt P06401); assay: qHTS assay to identify small molecule agonists of the progesterone receptor (PR) signaling pathway (AID 1346784); also: nearly all actives have a fitted effect of over 30% in size
How it was run: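 Reporter assay, GripTite PR-UAS-bla HEK 293T cells: 16 hr exposure to DMSO-dissolved compounds at 37C, 5% CO2, in steroid-depleted (2% charcoal-stripped FBS) medium; beta-lactamase measured by FRET fluorescence.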

[9] = biological target: Estrogen receptor (Homo sapiens) (UniProt P03372); assay: qHTS assay to identify small molecule agonists of the estrogen receptor alpha (ER-alpha) signaling pathway in the presence of an antagonist (AID 1259383); also: top concentration of the series differs between compounds; nearly all actives have a fitted effect of over 15% in size
How it was run: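 Using VM7Luc4E2 cells seeded 24hr before treatment, antagonist ICI-182,780 (10.0nM final) was added, followed by compounds at 15 concentrations. Plates incubated 22hr; ONE-Glo luminescence quantified reporter activity.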

Sequence of Thyrotropin receptor (Homo sapiens) (P16473 whole entry, looked up): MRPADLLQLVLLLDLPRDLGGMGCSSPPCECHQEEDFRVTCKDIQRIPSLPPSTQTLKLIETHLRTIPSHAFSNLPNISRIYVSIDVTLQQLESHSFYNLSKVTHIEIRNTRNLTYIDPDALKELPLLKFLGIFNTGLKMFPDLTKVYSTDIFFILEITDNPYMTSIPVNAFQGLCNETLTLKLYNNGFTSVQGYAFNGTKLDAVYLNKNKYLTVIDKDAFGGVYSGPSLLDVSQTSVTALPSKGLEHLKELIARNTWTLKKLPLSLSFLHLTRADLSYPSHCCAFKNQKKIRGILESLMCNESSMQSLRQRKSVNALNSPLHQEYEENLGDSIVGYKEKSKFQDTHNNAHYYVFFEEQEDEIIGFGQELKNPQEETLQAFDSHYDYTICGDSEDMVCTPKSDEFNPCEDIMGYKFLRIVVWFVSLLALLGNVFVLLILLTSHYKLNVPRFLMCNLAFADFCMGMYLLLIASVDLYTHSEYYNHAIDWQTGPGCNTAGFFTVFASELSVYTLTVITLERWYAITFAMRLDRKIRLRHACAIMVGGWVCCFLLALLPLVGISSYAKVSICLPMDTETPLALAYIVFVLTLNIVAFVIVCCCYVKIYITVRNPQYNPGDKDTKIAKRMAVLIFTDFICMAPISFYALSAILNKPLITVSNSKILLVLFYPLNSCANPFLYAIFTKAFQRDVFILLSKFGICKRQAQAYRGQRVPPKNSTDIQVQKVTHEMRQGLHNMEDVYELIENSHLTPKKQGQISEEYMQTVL
Sequence of Progesterone receptor (Homo sapiens) (P06401 whole entry, looked up): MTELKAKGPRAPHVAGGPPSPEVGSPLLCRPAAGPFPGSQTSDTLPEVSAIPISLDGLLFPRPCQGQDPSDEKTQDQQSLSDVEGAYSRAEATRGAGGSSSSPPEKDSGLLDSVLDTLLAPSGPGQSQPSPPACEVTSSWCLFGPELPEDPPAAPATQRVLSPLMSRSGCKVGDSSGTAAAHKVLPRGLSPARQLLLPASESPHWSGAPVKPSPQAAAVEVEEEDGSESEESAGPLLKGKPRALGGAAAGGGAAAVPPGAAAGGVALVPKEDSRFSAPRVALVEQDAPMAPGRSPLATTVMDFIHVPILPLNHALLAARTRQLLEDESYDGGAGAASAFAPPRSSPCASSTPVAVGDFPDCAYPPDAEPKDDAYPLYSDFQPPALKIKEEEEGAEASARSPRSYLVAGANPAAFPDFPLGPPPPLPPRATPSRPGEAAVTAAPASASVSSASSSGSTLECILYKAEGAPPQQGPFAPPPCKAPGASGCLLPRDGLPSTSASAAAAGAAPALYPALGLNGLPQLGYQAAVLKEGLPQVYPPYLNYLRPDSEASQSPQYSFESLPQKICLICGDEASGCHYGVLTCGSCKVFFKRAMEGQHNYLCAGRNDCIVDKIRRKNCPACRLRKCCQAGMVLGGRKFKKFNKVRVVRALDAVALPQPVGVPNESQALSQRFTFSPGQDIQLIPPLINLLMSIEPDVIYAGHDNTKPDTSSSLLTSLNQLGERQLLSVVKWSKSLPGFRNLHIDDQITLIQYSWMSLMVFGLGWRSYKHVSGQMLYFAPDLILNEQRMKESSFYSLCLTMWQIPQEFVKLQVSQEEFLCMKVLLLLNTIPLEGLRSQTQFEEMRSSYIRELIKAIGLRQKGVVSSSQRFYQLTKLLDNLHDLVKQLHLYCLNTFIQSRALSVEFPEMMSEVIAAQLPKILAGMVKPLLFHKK
Sequence of Estrogen receptor (Homo sapiens) (P03372 whole entry, looked up): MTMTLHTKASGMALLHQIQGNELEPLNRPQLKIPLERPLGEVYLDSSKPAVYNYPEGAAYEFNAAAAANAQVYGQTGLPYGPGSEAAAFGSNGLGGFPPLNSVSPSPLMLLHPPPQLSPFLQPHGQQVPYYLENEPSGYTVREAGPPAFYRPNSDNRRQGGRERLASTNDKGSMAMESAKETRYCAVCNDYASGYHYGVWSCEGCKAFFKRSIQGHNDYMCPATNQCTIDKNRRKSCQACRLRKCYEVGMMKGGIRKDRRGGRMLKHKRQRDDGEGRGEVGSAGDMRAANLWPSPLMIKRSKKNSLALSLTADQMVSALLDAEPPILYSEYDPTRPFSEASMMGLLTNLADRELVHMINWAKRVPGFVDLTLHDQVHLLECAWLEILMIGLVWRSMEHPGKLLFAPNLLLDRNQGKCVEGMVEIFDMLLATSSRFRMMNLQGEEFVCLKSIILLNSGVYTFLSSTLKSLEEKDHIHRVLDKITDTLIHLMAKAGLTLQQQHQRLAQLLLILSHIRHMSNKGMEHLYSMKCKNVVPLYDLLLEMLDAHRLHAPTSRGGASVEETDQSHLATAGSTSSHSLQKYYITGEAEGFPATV

O=C(CCCCCCCCc1cccnc1)N1CCC(C=C(c2ccccc2)c2ccccc2)CC1
Potency [1]: 24.3 µM (active)
Potency [2]: inactive
Potency [3]: inactive
Potency [4]: 21.7 µM (active)
Potency [5]: 30.6 µM (active)
Potency [6]: 30.6 µM (active)

ClC(c1ccccc1)(c1ccccc1)c1ccccc1
Potency [1]: inactive
Potency [7]: inactive
outcome [8]: inactive
Potency [6]: inactive

C/C(=C\c1ccc(C(=O)O)cc1)c1ccc2c(c1)C(C)(C)CCC2(C)C
Potency [9]: inactive
Potency [2]: inactive
Potency [3]: 29.8 µM (active)
Potency [7]: inactive
outcome [8]: inactive
Potency [5]: inactive
Potency [6]: inactive

Nc1c(Br)cc([N+](=O)[O-])cc1Br
Potency [9]: inactive
Potency [7]: inactive
outcome [8]: inactive
Potency [5]: inactive
Potency [6]: inactive

CCCCCCCCCC[N+](C)(CCCCCCCCCC)CCC[Si](OC)(OC)OC
Potency [9]: inactive
Potency [2]: inactive
Potency [3]: inactive
Potency [7]: inactive
outcome [8]: inactive
Potency [4]: inactive
Potency [6]: 24.3 µM (active)

CCCCCN=C(N)N/N=C/c1c[nH]c2ccc(OC)cc12
Potency [1]: 16.8 µM (active)
Potency [2]: inactive
Potency [3]: 29.8 µM (active)
Potency [5]: 23.7 µM (active)
Potency [6]: 16.8 µM (active)

O=C(Nc1ccc([N+](=O)[O-])cc1)Nc1ccc([N+](=O)[O-])cc1 (tested in a mixture with another compound)
Potency [2]: inactive
Potency [3]: inactive
Potency [7]: inactive
outcome [8]: inactive
Potency [5]: 1.19 µM (active)
Potency [6]: inactive

CCCCC/C=C\C=C\C(=O)OCC
Potency [9]: inactive
Potency [2]: inactive
Potency [3]: inactive
outcome [8]: inactive
Potency [4]: inactive
Potency [5]: inactive
Potency [6]: inactive

O[Si](c1ccccc1)(c1ccccc1)c1ccccc1
Potency [9]: inactive
Potency [2]: inactive
Potency [3]: inactive
Potency [7]: inactive
outcome [8]: inactive
Potency [5]: inactive

CCCCCCCCCCCC(=O)Cl
Potency [9]: inactive
Potency [2]: inactive
Potency [3]: inactive
outcome [8]: inactive
Potency [4]: inactive
Potency [5]: inactive
Potency [6]: inactive

c1ccc(-c2ccccc2-c2ccccc2)cc1
Potency [9]: inactive
Potency [2]: inactive
Potency [7]: inactive

O=[N+]([O-])c1ccc(O)c2ncccc12
Potency [2]: inactive
Potency [3]: inactive
outcome [8]: inactive
Potency [4]: 0.531 µM (active)
Potency [5]: 0.531 µM (active)
Potency [6]: inactive

S=C1NC=NC2N=CNC12 (configuration not stated)
Potency [2]: inactive
Potency [3]: inactive
Potency [7]: inactive
outcome [8]: inactive

CC(Cc1ccc(O)c(O)c1)C(C)Cc1ccc(O)c(O)c1 (configuration not stated)
Potency [9]: inactive
Potency [2]: inactive
Potency [3]: inactive
Potency [7]: inactive
outcome [8]: inactive
Potency [4]: 61.1 µM (active)
Potency [6]: inactive

O=S(=O)(c1ccc(OCc2ccccc2)cc1)c1ccccc1O
Potency [9]: inactive
Potency [2]: inactive
Potency [4]: 48.6 µM (active)

COc1cccc(-c2ccc(/C=C\CN3CCCCCC3)cc2Cl)c1
Potency [9]: inactive
Potency [2]: inactive
Potency [7]: inactive
outcome [8]: inactive
Potency [5]: inactive
Potency [6]: inactive

CCCCCCCCCCCCS(=O)(=O)Cl
cAMP activity change [2]: 2.12% [at 18.9 µM, stronger effect = higher value]
activity change, negative = inhibition [3]: -1.01% [at 19 µM]
activation [8]: -0.481% [at 19 µM]
activity change, negative = inhibition [4]: -1.09% [at 18.9 µM]
activity change, negative = cytotoxicity [5]: -16% [at 18.9 µM]
activity change, negative = cytotoxicity [6]: -21.2% [at 19 µM]

CC(C)=CCC[C@H](C)CC=O
Potency [1]: inactive
Potency [2]: inactive
Potency [3]: inactive
outcome [8]: inactive
Potency [4]: inactive
Potency [6]: inactive

COc1ccc(OC)c(N=Nc2c(O)ccc3ccccc23)c1
Potency [2]: inactive
Potency [3]: 61.1 µM (active)
outcome [8]: inactive
Potency [4]: inactive
Potency [5]: inactive

Clc1nc(C(Cl)(Cl)Cl)c(Cl)c(Cl)c1Cl
Potency [9]: inactive
Potency [2]: inactive
Potency [7]: inactive
outcome [8]: inactive
Potency [6]: inactive

CC1CCC(C(C)(C)O)CC1 (configuration not stated)
Potency [1]: inactive
Potency [7]: inactive
outcome [8]: inactive
Potency [6]: inactive

COc1c(Br)cc(Br)c(C)c1Br
Potency [1]: inactive
Potency [2]: inactive
Potency [7]: inactive
outcome [8]: inactive
Potency [4]: inactive
Potency [6]: inactive

c1ccc(-c2ccc(C(c3ccccc3)n3ccnc3)cc2)cc1 (configuration not stated)
Potency [9]: inactive
Potency [2]: inactive
Potency [4]: 5.96 µM (active)
Potency [5]: 9.44 µM (active)
Potency [6]: 16.8 µM (active)

c1ccc(-c2nc3ccccc3[nH]2)cc1
Potency [9]: inactive
Potency [2]: inactive
Potency [3]: inactive
Potency [7]: inactive
outcome [8]: inactive
Potency [5]: inactive
Potency [6]: inactive

c1ccc2occc2c1
Potency [9]: inactive
Potency [2]: inactive
Potency [3]: inactive
Potency [7]: inactive
outcome [8]: inactive

O=C(O)CN(CCCN(CC(=O)O)CC(=O)O)CC(=O)O
activation [9]: -0.204% [at 19 µM]
cAMP activity change [2]: 0.161% [at 18.9 µM, stronger effect = higher value]
activity change, negative = inhibition [3]: 1.63% [at 19 µM]
activation [8]: 8.3% [at 19 µM]
activity change, negative = inhibition [4]: -17.6% [at 18.9 µM]
activity change, negative = cytotoxicity [6]: -13.8% [at 19 µM]

CN(C/C=C/c1ccccc1)Cc1cccc2ccccc12
Potency [9]: inactive
Potency [2]: inactive
outcome [8]: inactive
Potency [5]: inactive
Potency [6]: inactive

CN1CCN(CCCN2c3ccccc3Sc3ccc(C(F)(F)F)cc32)CC1
Potency [1]: 21.1 µM (active)
Potency [2]: inactive
Potency [3]: 26.6 µM (active)
Potency [5]: 26.6 µM (active)

O=C1Cc2ccccc2C1
Potency [5]: inactive

C=Cc1ccc(O)c(OC)c1
Potency [9]: inactive
Potency [2]: inactive
Potency [3]: inactive
Potency [7]: inactive
outcome [8]: inactive
Potency [6]: inactive

CCCCCCCCOC(=O)c1cc(O)c(O)c(O)c1
Potency [9]: inactive
Potency [2]: inactive
Potency [3]: inactive
Potency [7]: 54.5 µM (active)
Potency [4]: 30.6 µM (active)

CCCCCCCC1CCC(=O)O1 (configuration not stated)
Potency [5]: inactive

CC(C)=NNC(N)=S
Potency [9]: inactive
Potency [7]: inactive
Potency [5]: 21.7 µM (active)

O=c1[nH]cccc1O
Potency [9]: inactive
Potency [7]: inactive
outcome [8]: inactive

CC(C)(c1ccc(Oc2ccc(N)cc2)cc1)c1ccc(Oc2ccc(N)cc2)cc1
Potency [9]: inactive
Potency [2]: inactive
outcome [8]: inactive
Potency [4]: 27.3 µM (active)
Potency [6]: inactive
